Bioassay records deposited in PubChem BioAssay by National Center for Advancing Translational Sciences (NCATS).
WRN inhibitor – inhibitors of human WRN helicase. WRN helicase unwinding, fluorescent forked duplex, kinetic. Potency, µM (highest dose often 114 µM), for the others: top-dose activity change, negative = inhibition, usual class: inhibitors. Q14191. 360,000 tested, 0.46% active; note: % is set by controls: 0 for no effect and ±100 for the full control effect; nearly all actives have a fitted effect of over 55% in size
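Screening of the MLSMR collection measured strand separation of a quenched forked DNA duplex (100 nM) by 20 nM WRN with 2 mM ATP, all final. Compounds were preincubated with enzyme 15 min at room temperature.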
FEN1 inhibitor – blocks human flap endonuclease 1. P39748. Recombinant FEN1 flap cleavage, fluorescence, 15 min. Potency, µM (doses to about 114 µM), without a hit: at the top dose activity change, negative = inhibition, most hits filed as inhibitors. 390,000 tested, 0.35% active. AID 588795; note: % is set by controls: 0 for no effect and ±100 for the full control effect; nearly all actives have a fitted effect of over 65% in size
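Steps: FEN1 (10 nM) dispensed; compound added by pin tool; 15 min at room temperature; substrate added to 50 nM final; reads at 0 min and 15 min; data normalized and fitted (four-parameter Hill).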
RECQ1 inh – RECQ1 (human) helicase inhibition; RECQ1 DNA unwinding, red fluorescence kinetic read; 240,000 tested, 0.54% active; Potency, µM (series often up to 57.3 µM), for inactives: at the top dose activity, negative = inhibition, most hits filed as inhibitors;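 note: plate controls were vehicle for no effect and no enzyme for full effect; nearly all actives have a fitted effect of over 30% in size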
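RECQ1T1 50 nM; forked duplex (20 bp + 30-nt ss tails) 200 nM, ATP 2 mM final; pH 8.0, 2 mM MgCl2, 2.5 ug/ml poly(dI-dC); 15 min compound preincubation; discontinuous kinetic read over 2 h at RT.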
BLM inh – blocks DNA unwinding by human BLM helicase | AID 2528 | Potency, µM (series often up to 56.1 µM), for the others: top-dose activity change, negative = inhibition, usual class: inhibitors | recombinant BLM DNA unwinding, fluorescence dequenching | P54132 | 350,000 tested, 0.2% active;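 note: plate controls were vehicle for no effect and no enzyme for full effect; nearly all actives have a fitted effect of over 35% in size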
L3MBTL1 inh-1 – blocks human L3MBTL1. Q9Y468. AlphaScreen L3MBTL1–H3K9me1 peptide binding. Potency, µM (highest dose often 57.1 µM), for the others: at the top dose activity, negative = inhibition, most hits filed as inhibitors. 230,000 tested, 0.66% active. AID 485360; note: % is set by controls: 0 for no effect and ±100 for the full control effect; nearly all actives have a fitted effect of over 60% in size
Target sequence (Q9Y468 whole entry, looked up): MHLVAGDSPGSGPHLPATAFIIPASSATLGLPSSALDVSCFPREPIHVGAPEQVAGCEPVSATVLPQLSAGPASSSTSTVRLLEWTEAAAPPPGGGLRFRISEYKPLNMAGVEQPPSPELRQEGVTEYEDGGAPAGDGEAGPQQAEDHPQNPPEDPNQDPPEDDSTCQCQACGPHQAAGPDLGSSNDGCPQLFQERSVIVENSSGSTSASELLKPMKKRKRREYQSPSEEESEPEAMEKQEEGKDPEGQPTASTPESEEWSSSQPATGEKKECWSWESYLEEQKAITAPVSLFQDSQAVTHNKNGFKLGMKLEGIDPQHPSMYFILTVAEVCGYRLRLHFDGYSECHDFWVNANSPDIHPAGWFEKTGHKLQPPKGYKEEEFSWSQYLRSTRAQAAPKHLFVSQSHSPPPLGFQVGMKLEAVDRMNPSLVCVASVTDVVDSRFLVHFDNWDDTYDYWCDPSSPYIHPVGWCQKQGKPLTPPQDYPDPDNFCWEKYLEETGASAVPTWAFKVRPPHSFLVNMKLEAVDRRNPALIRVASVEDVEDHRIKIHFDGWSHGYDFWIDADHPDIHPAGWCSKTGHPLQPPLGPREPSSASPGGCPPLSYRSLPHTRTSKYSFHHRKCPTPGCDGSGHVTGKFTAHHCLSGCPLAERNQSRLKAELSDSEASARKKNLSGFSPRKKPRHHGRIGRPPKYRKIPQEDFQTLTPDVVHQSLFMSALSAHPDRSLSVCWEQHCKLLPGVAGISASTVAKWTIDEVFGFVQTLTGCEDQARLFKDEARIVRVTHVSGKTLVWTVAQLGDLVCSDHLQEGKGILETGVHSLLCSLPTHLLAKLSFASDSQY
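First, the protein-peptide complex forms for 30 min at room temperature (L3MBTL1 50 nM, biotinylated H3K9me1 peptide 75 nM). Next, compounds are pin-transferred and incubated 30 min. Finally, AlphaScreen beads are added and read after 30 min.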
L3MBTL1 inh-2 – blocks human L3MBTL1 methyl-lysine binding; shares compounds with L3MBTL1 inh-1; Potency, µM, hits mostly inhibitors; 500 tested, 91% active; AID 540279; L3MBTL1 methyl-lysine binding inhibition, biochemical qHTS; note: nearly all actives have a fitted effect of over 70% in size
AlphaScreen ctr2 – counter-screen for L3MBTL1 inhibitors: AlphaScreen signal interference; shares compounds with L3MBTL1 inh-1; AlphaScreen counterscreen, signal inhibition; Potency, µM (series often up to 57.1 µM), inactives show at the top dose activity change, negative = inhibition, actives largely listed as inhibitors; 500 tested, under 10 active; AID 602224; note: 0% is about no effect
An asterisk follows results filed as active; i = inactive; ? = inconclusive; nt = no result shown; [ ] = remark or other dose. A selection: hits, their analogues and other compounds. The true share with any hit is near 0.99%. Calls come from the whole dose curve; as a rule, active = well fitted curve in the direction sought with a large enough effect; inconclusive = small, poorly fitted or top-dose-only effect, or another doubt; inactive = no such curve, though single readings can be large; an effect the other way counts as inactive or inconclusive. Potency is the fitted concentration of half-maximal effect.

SMILES | WRN inhibitor | FEN1 inhibitor | RECQ1 inh | BLM inh | L3MBTL1 inh-1 | L3MBTL1 inh-2 | AlphaScreen ctr2
CCCC1NC(=O)c2cccnc2-n2c1nc1ccc(C)cc1c2=O (centres undefined) | 4.3% | nt | nt | nt | nt | nt | nt
O=C1C=C(O)CC(c2ccco2)C1 (centres undefined) | ? | ? | ? | 63.5% | 14.1µM* | 2.99* | -20.5%
Cc1ccc(S(=O)(=O)N2CCCCC2C(=O)NCc2ccco2)cc1 (centres undefined) | -7.8% | 2.5% | -7.0% | -3.5% | -9.0% | nt | nt
O=C(NCc1ccccn1)c1ccc(=O)oc1 | -13.0% | -1.8% | -9.5% | 0.9% | 15.8µM* | 21.2* | 25.8%
Cc1ccc(C)c(NS(=O)(=O)c2ccc3[nH]c(=O)oc3c2)c1 | -19.7% | -6.3% | i | -7.7% | 31.6µM* | 26.7* | 12.7%
CCCc1nc2sc3c(SCC(=O)NCc4ccco4)ncnc3c2c2c1CCC2 | 39.8µM* | ? | ? | ? | 14.1µM* | 18.9* | 2.7%
O=C1CC(c2ccco2)CC(O)=C1C=Nc1cc(Cl)ccc1Cl (centres undefined) | ? | -12.5% | 7.1% | -17.9% | 35.5µM* | 23.8* | -0.5%
Cc1ccc(CN2C(=O)N/C(=C\c3cccn3-c3cccc(C(=O)O)c3)C2=O)cc1 | 31.6µM* | ? | -3.2% | -6.0% | 2.51µM* | 2.67* | -20.3%
CCCC1OC(c2cc3c(cc2Cl)OCO3)OCC1CC (centres undefined) | 7.3% | 0.9% | nt | nt | nt | nt | nt
COC(=O)\C(C(C)=O)=C(/C=C/C=C/C=C/N(C)C)N(C)C | 21.2µM* | ? | 25.1µM* | -15.6% | 7.08µM* | 2.99* | ?
CCCCn1c(NS(=O)(=O)c2ccc(C)cc2)c(S(=O)(=O)c2ccccc2)c2nc3ccccc3nc21 | -18.8% | -14.5% | -22.4% | 7.08µM* | 5.01µM* | 21.2* | 0.2%
Cc1ccc(C(=O)Nc2ccc(C(=O)N/N=C/c3cccnc3)cc2)cc1 | -13.8%[11.6 µM] | -5.2% | nt | -3.7% | nt | nt | nt
COc1cnc(-c2ccccn2)[nH]c1=O | -0.2% | -2.2% | i | 0.5% | 10µM* | 21.2* | 13.4%
CCOc1ccc(C2Nc3ccccc3C(CC)(CC)O2)cc1 (centres undefined) | 5.0% | -5.5% | -3.0% | -8.4% | 24.3% | nt | nt
COc1ccc(C(N)c2nccc3cc(OC)c(OC)cc23)cc1OC (centres undefined) | 12.4% | -6.6% | nt | -2.4% | 28.2µM* | 11.9* | ?
CCn1cc(-c2ccccc2)c(C(=O)O)c1-c1ccc(OC)cc1 | 0.5% | -2.4% | nt | nt | -1.2% | nt | nt
CCOC(=O)c1c(CC(C)C)csc1NC(=O)COC(=O)c1cnc(C)cn1 | 1.6% | nt | nt | nt | nt | nt | nt
Cc1ccc(S(=O)(=O)N2CCCC(CCC(=O)NCc3ccccc3F)C2)s1 (centres undefined) | -0.3% | -21.0% | -16.1% | 1.6% | 7.5% | nt | nt
COCCN(CCOC)C(=O)c1ccc(CSc2nc3ccccc3s2)cc1 | -25.7% | 1.5% | nt | -0.5% | nt | nt | nt
O=Cc1ccc(-n2cccn2)cc1 | -0.5%[57.1 µM] | -1.6% | -0.9% | -5.3% | 9.2% | nt | nt
c1ccc(Cc2nn[nH]n2)cc1 | 6.2% | -1.5% | -3.7% | -3.7% | 3.7% | nt | nt
CCSc1nnc(CCNC(=O)OC(C)(C)C)o1 | -0.5% | 10.5% | -11.8% | -3.8% | nt | nt | nt
Cc1ccc(C(=O)Oc2ccc(-c3nnco3)cc2)o1 | 13.0% | -8.4% | nt | nt | 1.1% | nt | nt
Cc1ccnc2nc(C(=O)Nc3nc(-c4ccccn4)cs3)nn12 | ? | ? | -26.3% | -25.8% | 14.1µM* | 4.23* | ?
C/C(=N\N1CCN(c2ccccc2)CC1)c1cccs1 | -6.7% | 1.7% | -5.9% | -0.7% | nt | nt | nt
COc1ccc2c(c1OC)C(=O)N(c1ccc3c(c1)CCC3)C2=O | -0.4% | -13.5% | 0.8% | -11.1% | -11.0% | nt | nt
